# Source: PubChem BioAssay (Tox21)
# Inconclusive results are not listed. Active and inactive are the calls of the source. Calls come from the whole dose curve.
# Target: Retinoic acid receptor RXR-alpha (Homo sapiens) (UniProt P19793)
# Assay: qHTS assay to identify small molecule agonists of the RXR signaling pathway (AID 1159527); note: nearly all actives have a fitted effect of over 35% in size
# Settings: HEK293T RXRa-UAS-bla, beta-lactamase ratio, 16 h; series mostly up to 76.8 µM; activation: at the top concentration
# Description: U.S. Tox21 Program National Center for Advancing Translational Sciences [NCATS] NIH Chemical Genomics Center [NCGC] U.S. Environmental Protection Agency [EPA] National Institutes of Environmental Health Sciences [NIEHS] National Toxicology Program [NTP] U.S. Food and Drug Administration [FDA] Tox21 Assay Overview: The Retinoid X receptor (RXR), a nuclear hormone receptor expressed in liver, spleen, placenta, epidermis, central nervous system. These receptors are able to form homo and heterodimers with other nuclear receptors and due to this heterodimerizing ability, RXR functions as master regulators producing diverse physiological effects. Three subtypes of RXR exist; alpha, beta and gamma. Retinoid X receptor alpha (RXR-alpha) has potential roles in metabolic signaling pathways, skin alopecia, dermal cysts, cardiac development, insulin sensitization etc. Therefore screening environmental chemicals on RXR-alpha signaling can be used for the studies focused on such therapeutic applications. For quantification of RXR-alpha ligands signaling, GeneBLAzer RXR alpha-UAS-bla HEK 293T (Life Technologies, Carlsbad, CA) cells containing a beta-lactamase reporter-gene under control of Retinoid X receptor-alpha response element were used to screen Tox21 10K library.
# Tox21 Assay Protocol Summary: RXR-alpha HEK 293T cells were dispensed at 2,000 cells/6 uL of assay medium containing 2% charcoal-stripped FBS using a Multidrop Combi (ThermoFisher Scientific, Waltham, MA) dispenser. The assay was performed in black wall/clear-bottom 1536-well plates (Greiner Bio-One North America Inc. Monroe, NC). 9-cis retinoic acid was used as a positive control in the agonist mode screen. After the assay plates were incubated at 37 C and 5% CO2 for 5 hr, 23 nL of compounds dissolved in DMSO, positive controls or DMSO only were transferred to the assay plate by a Pintool station (Kalypsys, San Diego, CA). The assay plates were incubated at 37 C and 5% CO2 for 16 hr. One uL of LiveBLAzer B/G FRET substrate (Life Technologies) was added using a Flying Reagent Dispenser (Aurora Discovery, San Diego, CA) and the plates were incubated at room temperature for 2 hr. Fluorescence intensity (405 nm excitation, 460/530 nm emission) was measured using an Envision plate reader (PerkinElmer, Shelton, CT).
# % is set by controls: 0 for no effect and ±100 for the full control effect; potency is the fitted concentration of half-maximal effect.
# Chain of Retinoic acid receptor RXR-alpha (Homo sapiens) (P19793 whole entry, looked up): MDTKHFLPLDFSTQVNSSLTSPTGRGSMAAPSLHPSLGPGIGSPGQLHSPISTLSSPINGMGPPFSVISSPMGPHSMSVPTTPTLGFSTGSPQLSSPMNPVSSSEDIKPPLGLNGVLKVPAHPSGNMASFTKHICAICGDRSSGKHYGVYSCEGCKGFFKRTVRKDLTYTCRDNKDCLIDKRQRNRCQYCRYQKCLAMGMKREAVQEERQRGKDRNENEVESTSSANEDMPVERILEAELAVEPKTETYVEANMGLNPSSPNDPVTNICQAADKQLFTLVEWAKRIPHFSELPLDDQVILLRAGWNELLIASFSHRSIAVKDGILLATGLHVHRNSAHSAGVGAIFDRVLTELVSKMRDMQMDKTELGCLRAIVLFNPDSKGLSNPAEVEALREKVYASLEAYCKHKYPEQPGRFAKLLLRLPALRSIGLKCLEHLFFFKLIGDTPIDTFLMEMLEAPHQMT
SMILES,activation,Potency
CC1=NN(c2cc(Cl)c(S(=O)(=O)O)cc2Cl)C(=O)C1N=Nc1ccc(S(=O)(=O)O)cc1 (stereo not given),-0.454% (inactive),–
Cc1cn([C@@H]2O[C@H](CO)[C@@H](O)[C@@H]2F)c(=O)[nH]c1=O,8.11% [at 35.3 µM] (inactive),–
COc1cc(C)ccc1C(C)C,7.27% (inactive),–
O=C1CCCCCCCCCCC(=O)OCCO1,-8.44% (inactive),–
COc1cc(N)c(Cl)cc1C(=O)NC1CCN(Cc2ccccc2)CC1,-1.61% [at 35.3 µM] (inactive),–
Oc1ccccc1F,-14.9% (inactive),–
Cc1cccc(C)c1NC(=O)CN1CCCCCC1,2.76% [at 35.3 µM] (inactive),–
c1ccc(CN(CC2=NCCN2)c2ccccc2)cc1,-6.99% [at 35.3 µM] (inactive),–
CC1CN(c2ccccc2)NC1=O (stereo not given),6.16% (inactive),–
CCCCCCCCCC/C=C/C#N,-10.8% (inactive),–
C1CSCCS1,7.15% (inactive),–
O=Cc1ccc(F)c(Br)c1,4.78% (inactive),–
N#Cc1ccc(C(c2ccc(C#N)cc2)n2cncn2)cc1,7.92% [at 35.3 µM] (inactive),–
CN(CC1(C)CCCO1)S(=O)(=O)c1ccc(Cl)c(S(N)(=O)=O)c1 (stereo not given),3.89% [at 35.3 µM] (inactive),–
O=C1CCCc2ccccc21,–,6.99 µM (active)
CCOc1ccc(NS(=O)(=O)c2ccc(N)cc2)nn1,6.86% [at 35.3 µM] (inactive),–
O=C(O[C@@H](C(=O)O)[C@@H](OC(=O)c1ccccc1)C(=O)O)c1ccccc1,-1.5% (inactive),–
NNS(=O)(=O)c1ccc(Oc2ccc(S(=O)(=O)NN)cc2)cc1,-5.8% (inactive),–
O=C1CCC(C2CCCCC2)CC1,-16.7% (inactive),–
CCN(CC)CCNC(=O)COc1ccc(Cl)cc1,4.35% [at 35.3 µM] (inactive),–

SMILES,activation,Potency
CC(C)(C)c1cccc(O)c1,-2.87% (inactive),–
COC(=O)c1ccc(OC)cc1,5.52% (inactive),–
O=C1CCCCC1C1CCCCC1 (stereo not given),4.78% (inactive),–
CC(C)CCCCCCc1ccc(OCCOCCO)cc1,-4.65% (inactive),–
CCCNC(C)C(=O)Nc1c(C)csc1C(=O)OC (stereo not given),-1.5% [at 35.3 µM] (inactive),–
CCN[C@H]1CN(CCCOC)S(=O)(=O)c2sc(S(N)(=O)=O)cc21,4.83% [at 35.3 µM] (inactive),–
NS(=O)(=O)c1cc(-c2nn[nH]n2)c(NCc2cccs2)cc1Cl,4.89% [at 35.3 µM] (inactive),–
NCCC(O)(P(=O)(O)O)P(=O)(O)O,0.122% [at 35.3 µM] (inactive),–
CC(C)c1ccccc1,0.828% (inactive),–
CCCc1c2oc(C(=O)O)cc(=O)c2cc2c(=O)cc(C(=O)O)n(CC)c12,4.53% [at 35.3 µM] (inactive),–
COc1cc(Cl)ccc1Cl,-2.15% (inactive),–
Cc1cc2nc(N)sc2cc1C,-7.76% (inactive),–
Clc1cccc(-c2cc(Cl)cc(Cl)c2)c1,-17.6% (inactive),–
O=C(O)c1cccc(Cl)c1Cl,10.8% (inactive),–
CC1(C)S[C@@H]2[C@H](NC(=O)C(C(=O)O)c3ccccc3)C(=O)N2[C@H]1C(=O)O (stereo not given in full),0.229% [at 35.3 µM] (inactive),–
CC(C)Nc1nc(N)nc(Cl)n1,16.3% (inactive),–
Cc1ncc(CO)c(CN)c1O,12.3% [at 35.3 µM] (inactive),–
CCc1nnc(NS(=O)(=O)c2ccc(N)cc2)s1,1.9% [at 35.3 µM] (inactive),–
CC(C)=CCC[C@](C)(O)[C@@H]1CC=C(C)CC1,-0.216% (inactive),–
CCOc1ccc2nc(N)sc2c1,-9.95% (inactive),–
